Shown are actives, neighbours in structure and some others; about 9.3% of the full set was active somewhere.
VACV Venus inh: inhibitors of vaccinia virus (Venus reporter); Vaccinia virus Venus reporter expression, fluorescence; Potency, µM (highest dose often 36.5 µM), for the others: top-dose activity change, negative = inhibition, hits mostly inhibitors; 0.46% of 330,000 active; calls by dose curve; tested in A549 cells; further: potency means the concentration at half of the fitted maximal effect; nearly all actives have a fitted effect of over 30% in size
Sm TGR inh: S. mansoni TGR enzyme inhibition. Q962Y6. Potency, µM (series often up to 114 µM), for the others: top-dose activity change, negative = inhibition, usual class: inhibitors. 3% of 360,000 active. purified TGR, DTNB reduction, TNB absorbance 405 nm; further: potency means the concentration at half of the fitted maximal effect; nearly all actives have a fitted effect of over 60% in size
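Kinetic colorimetric format: TGR-catalysed, NADPH-driven DTNB reduction monitored via TNB absorbance. Enzyme dispensed at 20 nM; compound exposure 15 min at room temperature before reaction start.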
Vaccinia mCherry: vaccinia inhibition (mCherry reporter); Vaccinia virus mCherry reporter infection, fluorescence; Potency, µM (series often up to 36.5 µM), for the others: top-dose activity change, negative = inhibition, usual class: inhibitors; 0.63% of 310,000 active; AID 720579; calls by dose curve; tested in A549 cells; further: potency means the concentration at half of the fitted maximal effect; nearly all actives have a fitted effect of over 35% in size
HCMV inh: human cytomegalovirus inhibition; HFF cells, HCMV-luciferase reporter, 72 h; stronger effect = lower value; activity change, negative = inhibition, % at 57.5 µM; 4.5% of 410,000 active; AID 1259415; in the data active means activity change below about -60%; inconclusive means no clear call, values can overlap the other calls; inactive means above about -39%
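Steps: HFFs plated, 16 h 37C; compounds added; HCMV-luciferase added to MOI 1 PFU/cell; 72 h 37C; OneGlo reagent, 5 min room temperature; luminescence read, normalized to controls.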
FMDV antiviral: antivirals against foot and mouth disease virus; FMDV antiviral cell-based qHTS; Potency, µM (titrated, usually from 57.9 µM), without a hit: at the highest dose activity change, negative = inhibition, hits mostly inhibitors; 1.2% of 410,000 active; calls by dose curve; tested in HEK293T cells; further: read-out not given here; potency means the concentration at half of the fitted maximal effect; nearly all actives have a fitted effect of over 45% in size
HCV inh: blocks hepatitis C virus | Huh7.5.1 HCVcc-Cre infection, luciferase reporter, 44 h | Potency, µM (top dose mostly 41.8 µM), inactives show at the highest dose activity change, negative = inhibition, usual class: inhibitors | 3.4% of 340,000 active | AID 651820; further: potency means the concentration at half of the fitted maximal effect
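A cell-based infection assay in which seeded cells (1,000 per well) receive test compound after 4 h, are inoculated with HCVcc-Cre at approximately 0.5 moi, and are incubated 44 h before luminescence detection.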
* = called active by the depositor; i = inactive; ? = inconclusive; · = not tested or not shown; ! = repeats disagree; [ ] = dose if it differs, or a comment. Unless noted, the call rests on the fitted dose curve; in most records, active means well fitted curve in the direction sought with a large enough effect; inconclusive means small, poorly fitted or top-dose-only effect, or another doubt; inactive means no such curve, though single readings can be large; an effect the other way counts as inactive or inconclusive. On the % scale 0 is the no-effect control and ±100 the full control effect.

SMILES	VACV Venus inh	Sm TGR inh	Vaccinia mCherry	HCMV inh	FMDV antiviral	HCV inh
CCOc1cc(C2c3c(n[nH]c3C)C(=O)N2c2ccc(Br)cc2)ccc1O (stereo unspecified)	-2.6%	11.2µM*	-5.8%	?	-1.5%	25.1µM*
COc1ccc(/C=C/C(=O)c2ccccc2)cc1COc1ccccc1F	·	-7.1%	·	-8.2	20µM*	?
CCOC(=O)c1sc(NC(=O)c2ccccc2)cc1C	·	2.1%	·	27.6	36.3%	?
C=C(C)COc1ccc(-c2[nH]ncc2-c2ccc(OC)cc2)c(O)c1	·	7.6%	·	-70.5*	-12.5%	-13.8%
CCN(CC)C(=O)c1cnn(-c2ccccc2)c1NC(=O)c1ccccc1F	·	-3.7%	·	-5.2	4.8%	15.1%
COc1ccc(N(C)S(=O)(=O)c2cccc(C(=O)Nc3cccc(C(=O)NC4CC4)c3)c2)cc1	-19.6%	0.0%	35.2%	-8.5	-16.8%	14.1µM*
N=C1S/C(=C\c2ccco2)C(=O)N1c1nccs1	-23.2%	22.4µM*	?	-115.1*	-2.4%	?
CCC(=O)c1ccc(OCC(=O)OCC(=O)N2CCN(c3ccc(OC)cc3)CC2)cc1	-10.7%	-4.6%	-14.9%	-17.7	-6.3%	4.0%
CC1(C)O[C@H]2[C@@H](O1)[C@@H](C(=O)Nc1ccccc1C(F)(F)F)O[C@@H]1OC(C)(C)O[C@@H]12	-19.6%	-0.1%	?	-4.6	-15.0%	·
Cc1ccc(S(=O)(=O)N2CCN(C(=O)CN3C(=O)c4ccc([N+](=O)[O-])cc4C3=O)CC2)c(C)c1	-18.2%	-0.2%	i	-22.1	-19.9%	9.8%
S=c1[nH]c(-c2ccc(Cl)cc2)cs1	-2.3%	-4.4%	-14.6%	-62.5*	8.7%	8.9%
CCN(C(=O)Cn1c(=O)oc2cc(S(=O)(=O)N3CCCCC3)ccc21)c1ccccc1	-3.1%	-4.0%	-18.9%	-19.0	-15.7%	·
COc1ccc(C(C)(C)C)cc1NC(=O)C1CCCO1 (stereo unspecified)	·	2.4%	·	-36.8	5.8%	-10.7%
C=C1C(=O)O[C@H]2C[C@]3(C)C([C@@H](OC(=O)/C(C)=C/C)[C@H]12)[C@](C)(O)CC[C@H]3O (stereo partly specified)	·	14.1µM*	·	-39.2	-29.9%	?
COc1ccccc1-c1c(-c2ccc(OCC(=O)NN)cc2O)n[nH]c1C(F)(F)F	-14.0%	-3.6%	-28.0%	-31.9	?	?
CCc1ccc(S(=O)(=O)N(C(=O)c2ccncc2)c2ccc3oc(C)c(C(=O)OC)c3c2)cc1	-21.5%[7.34 µM]	1.2%	-20.9%[7.34 µM]	-64.3*	-5.5%	·
Cc1cc(C)n(-c2nc(Nc3ccccc3)nc(-n3nc(C)cc3C)n2)n1	3.9%	7.2%	-16.7%	-4.0	·	-8.8%
CC(=O)Nc1ccc(Nc2nc(-c3sc(NC(C)=O)nc3C)cs2)cc1	-19.8%	-0.4%	-23.8%	-27.2	-19.5%	11.2µM*
Cc1cc2c(cc1C)C(c1ccsc1)CC(=O)N2 (stereo unspecified)	·	5.8%	·	-11.0	-2.8%	22.4%
Cc1noc(C)c1CSCC(=O)Nc1nc2ccc(F)cc2s1	-15.9%	-5.7%	-6.4%	21.5	4.4%	?
Cc1cc(C)c(S(=O)(=O)/N=C2/C=C(Sc3ncn[nH]3)C(=O)c3ccccc32)cc1C	6.31µM*	0.316µM*	?	-100.5*	?	?
C/C=C/C=C/C(=O)[C@@H]1[C@@H]([C@]2(C)OC(=O)C(C)=C2O)[C@H]2/C(=C(O)/C=C/C=C/C)C(=O)[C@]1(C)C(=O)C2(C)O (stereo partly specified)	6.9%	10µM*	2.9%	-2.9	-11.4%	-3.0%
CCCCCCOC(=O)C[N+](C)(C)CCOC1CC2CCC1(C)C2(C)C (stereo unspecified)	·	-11.6%	·	-18.9	-5.2%	3.2%
C=C(C)COc1ccc(-c2[nH]ncc2-c2ccccc2)c(O)c1	?	5.7%	·	?	?	-22.4%
CN(C)c1ccc(/C=C2\C(=O)NC(=O)N(Cc3ccc(F)cc3)C2=O)cc1	8.7%	0.794µM*	-14.4%	-14.9	-4.2%	-0.9%
SMILES	VACV Venus inh	Sm TGR inh	Vaccinia mCherry	HCMV inh	FMDV antiviral	HCV inh
Cc1ccc(-c2nc(S(=O)(=O)c3ccc(C)cc3)c(N(C)C)o2)cc1	-12.6%	2.51µM*	-9.5%	0.7	30.2%	?
COc1ccc(C(=O)OCC2CC(c3ccccc3)=NO2)cc1OC (stereo unspecified)	·	8.9%	·	3.6	-21.2%	?
COc1ccc(C2CC(c3ccc(Br)cc3)=NN2C(=O)CCC(=O)O)cc1OC (stereo unspecified)	-12.5%	-20.4%	i	-7.6	-9.3%	10.6%
Cc1nc2c(OCc3ccc(OC(F)F)cc3)cccn2c1N(C)C(=O)CCC1CCCC1	-15.4%	·	-3.0%	-23.0	25.1µM*	·
O=C(CSc1nnc(-c2cccs2)o1)NCC1CN(Cc2ccccc2)CCO1 (stereo unspecified)	·	-34.5%	·	8.0	-6.8%	-0.6%
CC(=O)NC(NC(C)=O)c1cccc(OCc2ccccc2)c1	-0.7%	-2.2%	i	-68.0*	-15.5%	3.5%
CCN1CCN(c2sc(S(=O)(=O)CC)nc2S(=O)(=O)c2ccc(Cl)cc2)CC1	-21.1%	·	-19.2%	?	-9.4%	·
CN1C(=O)C(=Cc2sc(=O)n(-c3ccccc3)c2N(C)C)C(=O)N(C)C1=O	26.9%	7.2%	-7.1%	-60.1*	15.8µM*	?
COc1ccc(S(=O)(=O)N2CCOC2CNC(=O)C(=O)NCCc2c[nH]c3ccccc23)cc1C (stereo unspecified)	?	-7.9%	?	27.4	?	11.2µM*
CCc1ccc(-n2c(C)cc(/C=N/NC(=O)OC)c2C)cc1	·	-17.4%	·	-84.3*	9.4%	?
O=C1CCc2ccc(OCCCCN3CCN(c4cccc(Cl)c4Cl)CC3)cc2N1	-28.0%	4.3%	?	-17.4	20µM*	-14.5%
COc1ccc(C(=O)C2CCCN(C/C=C/c3ccccc3OC)C2)c(OC)c1 (stereo unspecified)	-12.7%	-13.4%	-12.5%	-60.6*	-7.6%	?
CC(C)[C@H](NC(=O)N1CC(=O)Nc2ccccc21)C(=O)N[C@H](Cc1c[nH]c2ccccc12)C(=O)O	1.4%	7.5%	-2.9%	5.2	-11.6%	19.2%
Cc1cccc(CSC(Nc2ccc(F)cc2)=C(C#N)C#N)c1	?	-18.9%	?	-101.6*	?	11.2µM*
Cc1ccc(CNC(=O)c2ccc([N+](=O)[O-])o2)cc1	?	35.5µM*	?	-37.7	-10.8%	?
COC(=O)C(C(C)=O)C1=C/C(=N\S(=O)(=O)c2ccc(C)cc2)c2ccccc2C1=O (stereo unspecified)	·	28.2µM*	·	·	-1.9%	?
O=C(C[n+]1cccc(Br)c1)c1cc(Cl)ccc1Cl	-6.7%	·	-12.0%	·	·	·
COc1ccc(NC(=O)c2cccc(S(=O)(=O)N3CCCCCC3)c2)cc1	-3.6%	0.9%	i	-87.6*	-2.1%	?
Cc1cccc(C)c1OCc1cc(C(=O)N2CCC[C@H]2C(N)=O)no1	-4.3%	-9.2%	-16.0%	3.8	-5.0%	·
COCCNC(=O)C1Cc2c(-c3ccc(NC(C)=O)cc3)ccnc2O1 (stereo unspecified)	-10.1%	·	-26.2%	3.3	-2.4%	·
COC(=O)c1cc(NC(=O)c2c(Cl)cnn2C)cc(C(=O)OC)c1	-14.2%	-12.5%	i	4.0	-23.8%	?
C/C(CC(=O)NC1CCCCC1)=N\NC(=O)c1ccc(Br)cc1	-8.0%	0.4%	-0.2%	-2.5	-0.6%	-13.4%
NCCS	-11.2%	-11.2%	-14.8%	5.4	1.7%	0.562µM*
O=C(c1cc2ccccc2oc1=O)N(Cc1cccs1)Cc1cccs1	·	-0.7%	·	?	11.3%	-11.1%
Cc1noc(/C=C/c2ccco2)c1S(=O)(=O)N1CCC(C(=O)NCc2ccco2)CC1	·	?	·	-73.1*	-0.5%	?

Screening data: PubChem, National Center for Advancing Translational Sciences (NCATS)
